# Wnt act = activates Wnt/beta-catenin signaling in a reporter cell assay | activator, plate reader | activation, % at 9.35 µM | hit rate 1.2% among 300,000 | AID 743398; in the data active means activation above about 30%, passing the limit was not always enough
# FGF22 binding-1 = FGF22 (human) thermal shift binding; recombinant FGF22 thermal shift, SYPRO orange fluorescence; percent of sucrose octasulfate shift, DMSO zero; activity (Tm shift, normalised), % at 9.99 µM; hit rate 1.5% among 340,000;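 active means mean Tm shift, scaled 0 neutral to 100 positive control, at about 1.3% or above, every replicate too, limit read from the data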
# Target sequence (Q9HCT0 whole entry, looked up): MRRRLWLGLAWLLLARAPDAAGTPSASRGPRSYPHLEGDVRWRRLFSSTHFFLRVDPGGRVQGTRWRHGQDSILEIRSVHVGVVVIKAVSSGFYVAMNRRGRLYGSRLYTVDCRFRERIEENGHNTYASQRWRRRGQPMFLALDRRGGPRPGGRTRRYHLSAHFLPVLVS
# MLL AF4-AF9 inh = blocks AF4 peptide binding to human AF9. hit rate 0.47% among 350,000. P42568. inhibition, % at 10 µM. AlphaScreen, biotin-AF4 peptide binding to FLAG-AF9;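 active means every replicate reaching a set inhibition limit, whatever the replicate mean, cut at about 25% in these data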
# esBAF inh = blocks esBAF chromatin remodeling in mouse ES cells. hit rate 2% among 350,000. Bmi1-luciferase knock-in reporter, 24 h; 100% = twice the neutral-well signal. AID 602393. reporter increase, % at 12.5 µM; in the data active means activation above about 40%;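 further: a rise in the Bmi1 reporter signal indicates esBAF inhibition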
# MITF act = activators of MITF-driven TRPM1 promoter activity in SK-MEL-5 cells. activation, % at 12.5 µM. hit rate 0.75% among 300,000. SK-MEL-5 TRPM1-promoter luciferase, 24 h; % of positive control, neutral wells = 0;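 active means mean activation of at least 80% with every replicate also reaching 80%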
# SMARCA2 act = activators of SMARCA2 function. AID 652017. activation, % at 9.1 µM. MG213 cells, MMTV-luciferase reporter, dexamethasone, overnight. hit rate 1% among 370,000; in the data active means activation above about 7.8%
# FGF22 binding-2 = binders of human FGF22 by thermal shift. shares compounds with FGF22 binding-1. recombinant FGF22 thermal shift, SYPRO orange fluorescence. thermal shift activity, °C (ΔTm) at 38 µM. hit rate 2% among 1,000;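 active means fitted rise in melting shift crosses a set limit at or below the top valid dose tested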
# FGF22 TSA DP = binds human FGF22 shifting its melting temperature | Thermal shift assay, SYPRO orange, melting temperature shift | Tm shift (activity), % at 38 µM | shares compounds with FGF22 binding-1 | 50 tested, under 10 active;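 active means compounds whose fitted dose curve of melting temperature shift rises past a set threshold within the tested doses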
# SYPRO no-protein = counter-screen for FGF22 binders: compound-only thermal shift, no protein. compound-only SYPRO orange thermal shift counter-screen. shares compounds with FGF22 binding-1. AC50, µM (top dose mostly 38 µM). AID 743019. hit rate 2% among 1,000;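 active means rising signal whose fitted curve reaches the 0.54 level within the top valid dose, showing a melting point, actives reach about 13 µM in these data; inactive means the rest, including activity in the opposite direction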; further: value is where the raw curve crosses a fixed level and not half-maximal
# A number is an active result; 0 = inactive; - = no result shown. Compounds with a hit are over-represented: about 4.3% of the library has one in this group of screens.
SMILES,Wnt act,FGF22 binding-1,MLL AF4-AF9 inh,esBAF inh,MITF act,SMARCA2 act,FGF22 binding-2,SYPRO no-protein,others
Cc1cccc(C(=O)Nc2cccc(C(=O)NC3CCCC3)c2)c1,0,0,0,0,0,0,-,-,
O=C(O/N=C1\CCCc2ccccc21)C1CC1,0,2.7,0,0,0,0,0,0,
CN(C)CC(=O)Nc1ccc2c(c1)[C@H]1C[C@@H](CC(=O)NCC3CC3)O[C@H](CO)[C@H]1O2,-,1.3,0,0,-,-,0,0,
C[C@H]1CN([C@@H](C)CO)C(=O)c2cc(C#Cc3ccccc3F)cnc2O[C@H]1CN(C)S(=O)(=O)c1ccccc1,-,1.7,0,-,-,-,0,0,
O=C(C(=O)N1CCC(CNS(=O)(=O)Cc2ccccc2)CC1)c1cccs1,0,27,0,-,-,0,0,0,
C[C@@H]1CN([C@H](C)CO)C(=O)c2cc(C3=CCCC3)cnc2O[C@@H]1CN(C)C(=O)c1ccc(F)cc1,-,0,0,0,-,-,-,-,
C[C@@H]1CN([C@H](C)CO)C(=O)c2cc(NC(=O)Nc3ccc4c(c3)OCO4)ccc2O[C@@H](C)CCCCO[C@@H]1CN(C)Cc1ccncc1,-,0,0,0,-,-,-,-,
O=C(C[C@@H]1CC[C@@H]2[C@H](COC[C@@H](O)CN2Cc2cccc(Cl)c2)O1)NCC1CCCCC1,-,0,0,0,-,-,-,-,
Cc1[nH]c(=O)[nH]c(=O)c1NC(=O)c1ccc(OC(C)C)cc1,0,0,0,-,0,0,-,-,
O=C(O)c1cccc(NS(=O)(=O)c2ccc(-c3ccc(S(=O)(=O)Nc4cccc(C(=O)O)c4)cc3)cc2)c1,0,21.1,0,-,0,0,0,0,
Nc1ccc(C(=O)N/N=C/c2c[nH]c3ccccc23)cc1,0,2.7,0,0,0,0,0,0,FGF22 TSA DP=0
COC(=O)C1=C(C)N(C)C(=NCC2CC2)NC1c1ccc(Cl)cc1 (stereo not drawn),0,0,0,-,-,0,-,-,
O=C(NCc1ccccc1)c1cccnc1,0,0,0,0,-,0,-,-,
Clc1cccc(CNc2ccn3nc(-c4ccco4)cc3n2)c1,0,0,0,0,-,0,-,-,
O=C(O)c1cc2cccc(S(=O)(=O)N3CCCCC3)c2cc1O,0,1.7,0,-,0,0,0,0,
CCn1c(=O)[nH]c(=O)c2c(N)c(C(=O)c3cc(F)ccc3F)sc21,0,28,0,0,0,0,0,0,
O=C(NCCc1ccc2c(c1)OCCO2)c1cccc(F)c1,-,1.6,0,-,0,0,0,0,
C[C@@H]1CN([C@@H](C)CO)C(=O)Cc2cc(NC(=O)Nc3ccc(F)cc3)ccc2O[C@H]1CN(C)C(=O)Nc1ccccc1,-,0,0,0,-,-,-,-,
CNC[C@@H]1Oc2c(NS(=O)(=O)c3ccc(OC)cc3)cccc2C(=O)N([C@@H](C)CO)C[C@@H]1C,-,3.6,0,0,-,-,0,0,
CCN1CCCCC(NC(=O)c2ccc(F)c(F)c2)C1=O (stereo not drawn),-,-,-,-,-,0,-,-,
Cc1ccccc1NC(=S)NNC(=O)c1ccco1,0,0,0,0,0,0,-,-,
CCC(=O)Nc1cccc(NC(=S)NC(=O)c2ccccc2)c1,-,0,0,-,0,0,-,-,
C[C@H](CO)N1C[C@H](C)[C@H](CN(C)Cc2ccc(-c3ccccc3)cc2)Oc2c(NS(C)(=O)=O)cccc2C1=O,-,0,0,0,-,-,-,-,
COC(=O)N(C)C[C@@H]1OCc2ccccc2-c2c(n(C)c3ccccc23)C(=O)N([C@H](C)CO)C[C@H]1C,-,0,0,0,-,-,-,-,
O=C(Nc1ccc2c(c1)[C@@H]1C[C@H](CC(=O)N3CCCCC3)O[C@@H](CO)[C@@H]1O2)NC1CCCC1,-,20,0,0,-,-,0,0,
Cc1nnc(NC(=O)CCNC(=O)c2ccccc2Cl)s1,0,0,0,-,0,0,-,-,
O=C(N/N=C/c1c[nH]c2ccccc12)c1ccc(Br)cc1,0,0,0,0,0,0,-,-,

# From PubChem
